Results from the supplement of paper PMC7858590.
“And” between values parts separate entries of the source, which are not always exact repeats. Identical values can stand only once. ± gives the standard deviation of the averaged measurements. In all, about 3,800 compounds were measured (“cell shape (eccentricity) Z-score vs DMSO control”: median about 1.1, lowest 2% from about -4.7 on). The entries come from a sample that favours the lowest values as a whole.

The compounds below were run on human monocyte-derived macrophages (M0) (assay: cell shape (eccentricity) Z-score vs DMSO control; higher = more elongated, M2-like morphology). Details: 20 µM; 24 h; macrophage state: M0 (M-CSF).
Procedure: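 Primary human monocyte-derived macrophages (M-CSF differentiated, pooled from 4 donors, 5000 cells/well in 384-well plates) were treated with each compound at 20 uM for 24 h, then fixed and stained with phalloidin/DAPI and imaged on an Opera Phenix (6 fields, about 1000 cells/well). Cell eccentricity was measured with CellProfiler, and a Z-score (t-test) was computed against 4 DMSO control wells in the same row. Negative values mean round (M1-like) cells and positive values mean elongated (M2-like) cells; the paper's hit cutoffs are Z <= -4 (M1) and Z >= 6 (M2). Scale: negative = round, M1-like.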

Row | Structure (SMILES) | cell shape (Z-score)
1 | Cc1cc(Nc2nc(N[C@@H](C)c3ncc(F)cn3)ncc2Cl)n[nH]1 | 7.45
2 | O=C1c2ccccc2-c2nc3nonc3nc21 | -6.25
3 | CNCCC(Oc1ccc(C(F)(F)F)cc1)c1ccccc1 (stereo unspecified) | -4.88
4 | O=C(/C=C/c1ccc(O)cc1)CC(=O)/C=C/c1ccc(O)cc1 | -1.34
5 | CC1(C)CC[C@@]2(C(=O)O[C@@H]3O[C@H](CO)[C@@H](O)[C@H](O)[C@H]3O)C(C1)C1=CCC3[C@@]4(C)CC[C@@H](O[C@@H]5O[C@H](CO)[C@@H](O)[C@H](O)[C@H]5O[C@@H]5O[C@H](CO)[C@@H](O)[C@H](O)[C@H]5O)C(C)(C)C4CC[C@@]3(C)[C@]1(C)C[C@H]2O (stereo partly specified) | 0.124 ± 0.97
6 | Nc1ccc(/N=N/c2ccccc2)c(N)n1 | -1.01
7 | Cc1cc(O)c(C=O)c2c1C(=O)Oc1c(C)c(O)c3c(c1O2)C(O)OC3=O (stereo unspecified) | 1.11
8 | O=c1c(O)c(-c2ccccc2)oc2ccccc12 | 1.62
9 | Cc1noc(NS(=O)(=O)c2ccc(N)cc2)c1C | 2.76
10 | CC1(C)CC[C@]2(C(=O)O[C@@H]3O[C@H](CO)[C@@H](O)[C@H](O)[C@H]3O)CC[C@]3(C)C(=CCC4[C@@]5(C)C[C@@H](O)[C@H](O)[C@@](C)(CO)C5[C@H](O)C[C@]43C)C2C1 (stereo partly specified) | 4.82 ± 3.7
11 | Nc1ccccc1NC(=O)c1ccc(CNC(=O)OCc2cccnc2)cc1 | -10.6 ± 0.74
12 | COc1ccc(/C=C/C(=O)c2cc(O)ccc2O)cc1 | 2.34
13 | C[C@@H]1CN(CC(=O)Nc2ccc3c(c2)Cc2cccc(-c4cc(=O)cc(N5CCOCC5)o4)c2S3)C[C@H](C)O1 | 4.22
14 | O=C(O)CCCc1ccccc1 | 0.59
15 | O=C1c2ccccc2CCC1CNCCc1ccc(O)cc1 (stereo unspecified) | 2.69
16 | CC1(C)C2CC[C@]3(C)C(C(=O)C=C4[C@H]5C[C@@](C)(C(=O)O)CC[C@]5(C)CC[C@]43C)[C@@]2(C)CC[C@@H]1O (stereo partly specified) | 0.344
17 | COc1cc2c(c(OC)c1)C(=O)OC(C)C2 (stereo unspecified) | -2.38
18 | C=C1C(=O)OC2CC3(C)CCC=C(CO)C3CC12 (stereo unspecified) | -3.71
19 | Cc1cc(NS(=O)(=O)c2ccc(N)cc2)no1 | -8.11
20 | CS(=O)c1ccc(-c2nc(-c3ccc(F)cc3)c(-c3ccncc3)[nH]2)cc1 (stereo unspecified) | 3.26
21 | COc1ccc(C(=O)CC2(O)C(=O)Nc3c(Cl)ccc(Cl)c32)cc1 (stereo unspecified) | -7.6
22 | CC(C)[C@@H]1CC[C@@]2(C)CCC[C@@](C)(O)[C@@H]2[C@H]1OC(=O)/C=C/c1ccccc1 | 2.15
23 | CCC(C)n1ncn(-c2ccc(N3CCN(c4ccc(OC[C@H]5CO[C@](Cn6cncn6)(c6ccc(Cl)cc6Cl)O5)cc4)CC3)cc2)c1=O (stereo partly specified) | 0.541
24 | NC(COCc1ccccc1)C(=O)O (stereo unspecified) | 1.15
25 | CC(C)c1ccc(Cn2ccc3c4c(N)nc(NC5CC5)nc4ccc32)cc1 | -4.69
26 | COc1cc2c(cc1-c1coc3c4c(ccc3c1=O)OC(C)(C)C=C4)OCO2 | -5.49

Row | Structure (SMILES) | cell shape (Z-score)
27 | CC1OC(OC2C(CO)OC(OC(=O)[C@]34CCC(C)(C)CC3C3=CCC5[C@@]6(C)CC[C@H](OC7OC(C)C(OC8OCC(O)(COC9OCC(O)C(OC%10OCC(OC%11OCC(O)(CO)C%11O)C(O)C%10O)C9O)C8O)C(O)C7O)C(C)(C)C6CC[C@@]5(C)[C@]3(C)CC4)C(O)C2O)C(O)C(O)C1O (stereo partly specified) | 2.74
28 | C=C1[C@@H](C2=CC(=O)OC2)CC[C@@]2(O)[C@@H]1CC1[C@H]2CC[C@@H]2C[C@@H](O[C@H]3O[C@@H](C)[C@@H](O[C@@H]4O[C@H](CO[C@@H]5O[C@H](CO)[C@@H](O)[C@H](O)[C@H]5O)[C@@H](O)[C@H](O)[C@H]4O)[C@H](OC)[C@H]3O)CC[C@]12C (stereo partly specified) | -4.99
29 | CN(C)CCCN1c2ccccc2CCc2ccc(Cl)cc21 | 1.86
30 | COC1CC(O[C@H]2CC[C@]3(C)C4CC[C@@]5(C)C(=O)[C@]4(CC[C@@H]3C2)CC[C@@H]5C2=CC(=O)OC2)OC(C)C1OC1OC(COC2OC(CO)C(O)C(O)C2O)C(O)C(O)C1O (stereo partly specified) | 0.241
31 | CCOC(=O)[C@H](CCc1ccccc1)N[C@@H](C)C(=O)N1Cc2ccccc2C[C@H]1C(=O)O | 2.22
32 | CCCC(=O)Nc1ccc(OCC(O)CNC(C)C)c(C(C)=O)c1 (stereo unspecified) | 1.65
33 | C=C[C@@](C)(O)CCC1C(=C)CCC2[C@@](C)(CO)CCC[C@]12C (stereo partly specified) | 4.09
34 | Cc1ccc2ccc3ccc(C)nc3c2n1 | 3.48
35 | O=C(Nc1ccc([N+](=O)[O-])cc1O)Nc1ccccc1Br | -4.95 ± 7.5
36 | CS(=O)(=O)c1ccc(-c2nc(-c3ccc(F)cc3)c(-c3ccncc3)[nH]2)cc1 | 1.46
37 | CNCC[C@@H](Oc1ccccc1C)c1ccccc1 | 0.617
38 | COc1ccnc(CS(=O)c2nc3cc(OC(F)F)ccc3[nH]2)c1OC (stereo unspecified) | -1.46
39 | OCCOCCN1CCN(C2=Nc3ccccc3Sc3ccccc32)CC1 | 2.19
40 | CCC(C)C(=O)O[C@H]1C[C@H](O)C=C2C=C[C@H](C)[C@H](CC[C@@H](O)C[C@@H](O)CC(=O)O)C21 (stereo partly specified) | -0.754
41 | COCCCCC(=NOCCN)c1ccc(C(F)(F)F)cc1 | -14.7
42 | CC(C)N1C[C@@H](C)[C@H](CN(C)Cc2ccc(Oc3ccccc3)cc2)Oc2c(NC(=O)c3ccncc3)cccc2C1=O | 2.27
43 | C=C(C(=O)O[C@H]1CC=C(C)C[C@H](O)[C@H]2[C@H](C)C(=O)O[C@@H]2/C=C/1C)[C@@H]1CCC(=C)[C@@H]2C[C@H](O[C@@H]3O[C@H](CO[C@H]4OC[C@](O)(CO)[C@H]4O)[C@@H](O)[C@H](O)[C@H]3O)C(=C)[C@@H]2C1 | -4.65
44 | CC1(C)O[C@@H]2CC3C4CCC5=CC(=O)C=C[C@]5(C)[C@@]4(F)[C@@H](O)C[C@]3(C)[C@]2(C(=O)CO)O1 (stereo partly specified) | -2.57
45 | CC1OC(OC2C(O[C@H]3OC[C@](O)(CO)[C@H]3O)COC(O[C@@H]3[C@@H](O)[C@@H](O)[C@H](OC4C(OC(=O)[C@]56CCC(C)(C)CC5C5=CCC7[C@@]8(C)C[C@H](O)[C@H](OC9OC(CO)C(O)C(O)C9O)[C@@](C)(CO)C8[C@H](O)C[C@@]7(C)[C@]5(C)CC6)OCC(O)C4O)O[C@H]3C)C2O)C(O)C(O)C1O (stereo partly specified) | -5.84
46 | Cc1cccc(C)c1NC(=O)C[N+](C)(C)C | -4.98
47 | O=C1NN(C(=O)Nc2ccc(Br)cc2)[C@@H](c2ccccc2)[C@@H]1c1ccccc1 | 1.43
48 | c1ccc2nc(C3=NCCN3)cnc2c1 | 1.3
49 | CC1(C)CC[C@]2(C(=O)O[C@@H]3O[C@H](CO)[C@@H](O)[C@H](O)[C@H]3O)CC[C@]3(C)C(=CCC4[C@@]5(C)C[C@@H](O)[C@H](O)[C@](C)(CO)C5CC[C@]43C)C2[C@@H]1O (stereo partly specified) | 1.6
50 | COC1=CC(=O)O[C@@H](/C=C/c2ccccc2)[C@@H]1O | -1.25
51 | COc1ccc(-c2oc3c(CC=C(C)C)c(O[C@@H]4O[C@H](CO)[C@@H](O)[C@H](O)[C@H]4O)cc(O)c3c(=O)c2O[C@@H]2O[C@@H](C)[C@H](O)[C@@H](O)[C@H]2O)cc1 | -2.65
52 | N#Cc1nc2c(nc1C#N)-c1ccc(Cl)cc1C2=O | 2.23

Row | Structure (SMILES) | cell shape (Z-score)
53 | COc1ccc(C2Oc3cc(OC)ccc3CC2O)cc1 (stereo unspecified) | 1.66 ± 1.2
54 | O=C(Nc1ccc([N+](=O)[O-])cc1Cl)c1cc(Cl)ccc1O | -4.1 ± 4.2
55 | c1ccc(-c2n[nH]c3c2oc2ccccc23)cc1 | 0.646
56 | COC(=O)Nc1nc2cc(C(=O)C3CC3)ccc2[nH]1 | -3.64
57 | COc1cc(OC2OC(COC3OCC(O)(CO)C3O)C(O)C(O)C2O)c2c(-c3ccc(O)c(O)c3)cc(=O)oc2c1 (stereo unspecified) | -0.273
58 | C[C@@H](Oc1cc(-n2cnc3ccc(CN4CCN(C)CC4)cc32)sc1C(N)=O)c1ccccc1C(F)(F)F | 3.02
59 | CCCCc1ccc2[nH]c(NC(=O)OC)nc2c1 | -5.71 and -2.34
60 | CC[N+](C)(CC)CC(=O)Nc1c(C)cccc1C | -0.632
61 | COc1cc(/C=C/c2cc(O)cc(O[C@@H]3O[C@H](CO)[C@@H](O)[C@H](O)[C@H]3O)c2)ccc1O[C@@H]1O[C@H](CO)[C@@H](O)[C@H](O)[C@H]1O | 2.22
62 | CC(=O)O[C@@H]1CC2C(C)(C)C(=O)C3OC3[C@]2(C)C2CC[C@@]3(C)[C@H](c4ccoc4)OC(=O)C4OC43[C@@]21C (stereo partly specified) | -1.17
63 | Cc1c(-c2ccnc(Nc3ccc(N4CCNCC4)cc3)n2)sc(=O)n1C | 9.91
64 | CC1=C(CO)C(=O)OC([C@@H](C)[C@H]2CCC3C4CC=C5C[C@@H](O[C@@H]6O[C@H](CO)[C@@H](O)[C@H](O)[C@H]6O)C[C@H](O)[C@]5(C)C4CC[C@@]32C)C1 (stereo partly specified) | 1.5
65 | COc1cc2nc(N3CCCN(C)CC3)nc(NC3CCN(Cc4ccccc4)CC3)c2cc1OC | 3.25
66 | CCC[C@@H]1C[C@@H](C(=O)NC(C(C)Cl)C2O[C@H](SC)[C@H](O)[C@@H](O)[C@H]2O)N(C)C1 (stereo partly specified) | 3.16
67 | CC(C)NC(=N)NC(=N)Nc1ccc(Cl)cc1 | 0.874
68 | CC(=O)Nc1ccc(C(=O)Nc2ccccc2N)cc1 | -3.16 ± 2.7
69 | C[C@@H]1O[C@@H](O[C@@H]2[C@@H](O)[C@H](OC(=O)[C@]34CCC(C)(C)CC3C3=CCC5[C@@]6(C)CC[C@H](OC7OC(CO)C(OC8OCC(O)C(O)C8O)C(O)C7O)C(C)(C)C6CC[C@@]5(C)[C@]3(C)CC4O)O[C@H]2CO)[C@H](O)[C@H](O)[C@H]1O[C@H]1OC[C@](O)(CO)[C@H]1O (stereo partly specified) | -11.6
70 | O=C(O)c1ccc(NCc2nc3cc4ccccc4cc3[nH]2)cc1 | 1.43
71 | O=C(O)Cc1nn(Cc2ccc(Br)cc2F)c(=O)c2ccccc12 | -4.79
72 | CC(=O)O[C@H]1C[C@@H](O)C(C)(C)C2C[C@@H](OC(C)=O)[C@]3(C)C(CC[C@@]4(C)[C@H](c5ccoc5)OC(=O)C5OC543)[C@]21C (stereo partly specified) | -2.78
73 | O=C(O)Cc1nn(Cc2nc3cc(C(F)(F)F)ccc3s2)c(=O)c2ccccc12 | 1.57
74 | O=c1c(OC2OC(CO)C(O)C(O)C2OC2OC(CO)C(O)C(O)C2O)c(-c2ccc(O)cc2)oc2cc(O)cc(O)c12 (stereo unspecified) | 0.138 ± 1.7
75 | C=C1[C@H]2CC[C@@]3(C)[C@H](c4ccoc4)OC(=O)C[C@]13O[C@H]1C[C@H](O)C(C)(C)[C@H](CC(=O)OC)[C@]12C | -1.66
76 | C[C@H](NC(=O)/C(C#N)=C/c1ccc(O)c(O)c1)c1ccccc1 | -2.26
